{
  "source": "PubChem BioAssay (NCI)",
  "note": "About 83,000 compounds went through this panel and 20% of them were active in at least one assay; those are over-represented in the sample as a whole.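 Activity criterion: percent growth below 10, measured after cells in 96-well plates were exposed to a single compound concentration for 48 hours.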 Activity calls are given as the source filed them.",
  "data": [
    {"system": "HCT-15 colon", "test": "NCI-60 one-dose screen, 48 h (100 = growth as untreated, 0 = no growth, -100 = all killed)", "conditions": "10 µM unless noted", "values": [
      {"smiles": "COc1cc2c(c(OC)c1OC)CCC(c1cccc(NC(=O)c3ccc(Br)cc3)c1)O2", "note": "(stereo not given)", "growth": "85.2% (inactive)"},
      {"smiles": "N#Cc1nc(-c2ccc(F)cc2)oc1S(=O)(=O)N1CCCCC1", "growth": "-22.4% (active)"},
      {"smiles": "Clc1ccc(/C=N\\N=C\\c2ccc(Cl)c(Cl)c2)cc1Cl", "growth": "7.55% (active)"},
      {"smiles": "C1CCC([PH+](C2CCCCC2)C2CCCCC2[PH+](C2CCCCC2)C2CCCCC2)CC1.[Au].[CH-]1CCCCC1C1CCCC[N-]1", "note": "(stereo not given)", "growth": "-26.2% (active)"},
      {"smiles": "Cn1c(=O)c2nc(/C=C/c3ccccc3)c(=O)[nH]c2n(C)c1=S", "growth": "102% (inactive)"},
      {"smiles": "COc1ccc(/C=C(\\C#N)n2nnc3cc(Cl)ccc32)cc1", "growth": "0.0447% (active)"},
      {"smiles": "O=C(CN1C(=O)NC2NC(=O)NC21)N/N=C/c1ccccc1[N+](=O)[O-]", "note": "(stereo not given)", "growth": "103% (inactive)"},
      {"smiles": "CCN(CC)CC(O)COc1c(Br)c(Br)c(Br)c2c1OC(C)(C)C2", "note": "(stereo not given)", "growth": "97.3% (inactive)"},
      {"smiles": "CCCNc1nc2ccccc2c2c1S(=O)(=O)c1ccc(Cl)cc1C2=O", "growth": "7.22% (active)"},
      {"smiles": "CS(=O)(=O)Nc1cncc(-c2ccc3ncnc(Nc4cncc(Cl)c4)c3c2)c1", "growth": "92.9% (inactive)"},
      {"smiles": "CN(C)c1ccc(C(=O)OCCCCCCl)cc1", "growth": "100% (inactive)"},
      {"smiles": "CN(C)c1ccc(-c2c(C#N)c(N)nn2C(=O)c2ccc(NC(=O)c3ccccn3)cc2)cc1", "growth": "85.2% (inactive)"},
      {"smiles": "COCCn1cc(-c2csc(-c3cn(C)c4ccc(Br)cc34)n2)c2cccnc21", "growth": "12.1% (inactive)"},
      {"smiles": "CC1(C)COB(OCC(C)(C)COB2OCC(C)(C)CO2)OC1", "growth": "108% (inactive)"},
      {"smiles": "Cc1c[n+](Cc2ccc3ccccc3c2)cn1Cc1ccc2ccccc2c1", "growth": "95.1% (inactive)"},
      {"smiles": "Cn1cc(-c2csc(-c3c[nH]c4ccccc34)n2)c2cnccc21", "growth": "-59.7% (active)"},
      {"smiles": "CCOC(=O)C#Cc1c(C(=O)OCC)nnn1Cc1ccc([N+](=O)[O-])cc1", "growth": "-20% (active)"},
      {"smiles": "CCn1cc(C(=O)O)c(=O)c2cc(F)c(N3CCN(CC(=O)Nc4ccc(S(=O)(=O)Nc5nccc(C)n5)cc4)C(C)C3)c(F)c21", "note": "(stereo not given)", "growth": "100% (inactive)"},
      {"smiles": "C=C1C(=O)O[C@H]2[C@H]1CC/C(COC(=O)/C=C\\C(=O)NCc1ccc(Cn3c(=O)sn(CCI)c3=O)cc1)=C\\CC[C@@]1(C)O[C@@H]21", "growth": "15.6% (inactive)"},
      {"smiles": "CC1CN(S(=O)(=O)c2oc(-c3ccc(Cl)cc3)nc2C#N)CC(C)O1", "note": "(stereo not given)", "growth": "-26.5% (active)"},
      {"smiles": "Cc1ccc(C)n1-c1ccccc1-n1c(C)ccc1C", "growth": "115% (inactive)"},
      {"smiles": "CCCCCCC12CCC(=O)N1CCc1cncn12", "note": "(stereo not given)", "growth": "102% (inactive)"},
      {"smiles": "CNC(=O)c1[nH]cc(-c2ccc(OC)cc2)c1-c1cc(OC)c2c(c1OC)OCO2", "growth": "97.1% (inactive)"},
      {"smiles": "C#Cc1c2c(c(OC)c3c1OCO3)[C@H]([C@H]1OC(=O)c3c1ccc(OC)c3OC)N(C)CC2", "growth": "60.7% (inactive)"},
      {"smiles": "C=CCc1c(O)c(C(=O)/C=C/c2ccccc2)c(OC)c2ccoc12", "growth": "39.6% (inactive)"},
      {"smiles": "O=S(=O)(Nc1ccc(F)cc1F)c1ccc(-c2cnc(C3CC3)o2)cc1", "growth": "23.7% (inactive)"},
      {"smiles": "CN1CCN(c2cc(Nc3cc(C4CC4)[nH]n3)nc(Nc3ccc(CC(=O)NCc4cccc(F)c4)cc3)n2)CC1", "growth": "56.5% (inactive)"},
      {"smiles": "CC(C)(C)[Si](C)(C)OC1[C@@H](CNC(=O)NC(=O)NC(N)=O)O[C@@H](n2cnc3c(NC(=O)Nc4ccccc4)ncnc32)[C@H]1O[Si](C)(C)C(C)(C)C", "note": "(stereo not given in full)", "growth": "94.8% (inactive)"},
      {"smiles": "COc1ccc(OC)c(-c2nc(SCC(=O)c3ccc(C#N)cc3)[nH]c(=O)c2C#N)c1", "growth": "96.9% (inactive)"},
      {"smiles": "COc1ccc(C(C)=O)cc1S(=O)(=O)Nc1c(N)nc(SC)[nH]c1=O", "growth": "100% (inactive)"},
      {"smiles": "CCOC(=O)C1=C(N)Oc2c(sc3c(F)cccc23)C1c1ccc(O)cc1", "note": "(stereo not given)", "growth": "24.2% (inactive)"},
      {"smiles": "CCNCCNc1cc(-c2ccc(C(F)(F)F)cc2)c(C#N)c2nc3ccccc3n12", "growth": "-75.4% (active)"},
      {"smiles": "Cn1cc(-c2ccc3nc(-c4ccc(CC(=O)ONc5cc(C(C)(C)C)on5)cc4)cnc3c2)cn1", "growth": "16.5% (inactive)"},
      {"smiles": "Cn1cc(C(=O)c2nc(-c3c[nH]c4ccccc34)no2)c2cc(F)ccc21", "growth": "33.2% (inactive)"},
      {"smiles": "COc1ccc(CNc2c3ccccc3nc3ccccc23)cc1", "growth": "22% (inactive)"},
      {"smiles": "O=[N+]([O-])c1cccc(-c2nc3cc4nc5ccccc5[nH]c4cc3n2)c1", "growth": "99.5% (inactive)"},
      {"smiles": "COc1c(C(=O)Nc2ccc(C)c(Br)c2)ccc2ccccc12", "growth": "61.2% (inactive)"},
      {"smiles": "O=C1C(Cl)=C(NCCCCCCNC2=C(Cl)C(=O)c3ccccc3C2=O)C(=O)c2ccccc21", "growth": "63.3% (inactive)"},
      {"smiles": "O=C1c2c(c3c4ccccc4[nH]c3c3ccc4ccccc4c23)C(=O)N1CCN1CCNCC1", "growth": "-45.2% (active)"},
      {"smiles": "COc1ccccc1CNc1c2ccccc2nc2ccccc12", "growth": "26% (inactive)"}
    ]},
    {"system": "HT29 colon", "test": "NCI-60 one-dose screen, 48 h (100 = growth as untreated, 0 = no growth, -100 = all killed)", "conditions": "10 µM unless noted", "values": [
      {"smiles": "COc1cc2c(c(OC)c1OC)CCC(c1cccc(NC(=O)c3ccc(Br)cc3)c1)O2", "note": "(stereo not given)", "growth": "77.4% (inactive)"},
      {"smiles": "N#Cc1nc(-c2ccc(F)cc2)oc1S(=O)(=O)N1CCCCC1", "growth": "32.3% (inactive)"},
      {"smiles": "Clc1ccc(/C=N\\N=C\\c2ccc(Cl)c(Cl)c2)cc1Cl", "growth": "32.3% (inactive)"},
      {"smiles": "C1CCC([PH+](C2CCCCC2)C2CCCCC2[PH+](C2CCCCC2)C2CCCCC2)CC1.[Au].[CH-]1CCCCC1C1CCCC[N-]1", "note": "(stereo not given)", "growth": "2.8% (active)"},
      {"smiles": "Cn1c(=O)c2nc(/C=C/c3ccccc3)c(=O)[nH]c2n(C)c1=S", "growth": "109% (inactive)"},
      {"smiles": "COc1ccc(/C=C(\\C#N)n2nnc3cc(Cl)ccc32)cc1", "growth": "2.07% (active)"},
      {"smiles": "O=C(CN1C(=O)NC2NC(=O)NC21)N/N=C/c1ccccc1[N+](=O)[O-]", "note": "(stereo not given)", "growth": "112% (inactive)"},
      {"smiles": "CCN(CC)CC(O)COc1c(Br)c(Br)c(Br)c2c1OC(C)(C)C2", "note": "(stereo not given)", "growth": "18.9% (inactive)"},
      {"smiles": "CCCNc1nc2ccccc2c2c1S(=O)(=O)c1ccc(Cl)cc1C2=O", "growth": "9.72% (active)"},
      {"smiles": "CS(=O)(=O)Nc1cncc(-c2ccc3ncnc(Nc4cncc(Cl)c4)c3c2)c1", "growth": "80% (inactive)"},
      {"smiles": "CN(C)c1ccc(C(=O)OCCCCCCl)cc1", "growth": "99.1% (inactive)"},
      {"smiles": "CN(C)c1ccc(-c2c(C#N)c(N)nn2C(=O)c2ccc(NC(=O)c3ccccn3)cc2)cc1", "growth": "113% (inactive)"},
      {"smiles": "COCCn1cc(-c2csc(-c3cn(C)c4ccc(Br)cc34)n2)c2cccnc21", "growth": "26% (inactive)"},
      {"smiles": "CC1(C)COB(OCC(C)(C)COB2OCC(C)(C)CO2)OC1", "growth": "110% (inactive)"},
      {"smiles": "Cc1c[n+](Cc2ccc3ccccc3c2)cn1Cc1ccc2ccccc2c1", "growth": "-35.5% (active)"},
      {"smiles": "Cn1cc(-c2csc(-c3c[nH]c4ccccc34)n2)c2cnccc21", "growth": "-1.85% (active)"},
      {"smiles": "CCOC(=O)C#Cc1c(C(=O)OCC)nnn1Cc1ccc([N+](=O)[O-])cc1", "growth": "7.68% (active)"},
      {"smiles": "CCn1cc(C(=O)O)c(=O)c2cc(F)c(N3CCN(CC(=O)Nc4ccc(S(=O)(=O)Nc5nccc(C)n5)cc4)C(C)C3)c(F)c21", "note": "(stereo not given)", "growth": "117% (inactive)"},
      {"smiles": "C=C1C(=O)O[C@H]2[C@H]1CC/C(COC(=O)/C=C\\C(=O)NCc1ccc(Cn3c(=O)sn(CCI)c3=O)cc1)=C\\CC[C@@]1(C)O[C@@H]21", "growth": "26.3% (inactive)"},
      {"smiles": "CC1CN(S(=O)(=O)c2oc(-c3ccc(Cl)cc3)nc2C#N)CC(C)O1", "note": "(stereo not given)", "growth": "58.5% (inactive)"},
      {"smiles": "Cc1ccc(C)n1-c1ccccc1-n1c(C)ccc1C", "growth": "103% (inactive)"},
      {"smiles": "CCCCCCC12CCC(=O)N1CCc1cncn12", "note": "(stereo not given)", "growth": "100% (inactive)"},
      {"smiles": "CNC(=O)c1[nH]cc(-c2ccc(OC)cc2)c1-c1cc(OC)c2c(c1OC)OCO2", "growth": "108% (inactive)"},
      {"smiles": "C#Cc1c2c(c(OC)c3c1OCO3)[C@H]([C@H]1OC(=O)c3c1ccc(OC)c3OC)N(C)CC2", "growth": "60.7% (inactive)"},
      {"smiles": "C=CCc1c(O)c(C(=O)/C=C/c2ccccc2)c(OC)c2ccoc12", "growth": "27.9% (inactive)"},
      {"smiles": "O=S(=O)(Nc1ccc(F)cc1F)c1ccc(-c2cnc(C3CC3)o2)cc1", "growth": "14% (inactive)"},
      {"smiles": "CN1CCN(c2cc(Nc3cc(C4CC4)[nH]n3)nc(Nc3ccc(CC(=O)NCc4cccc(F)c4)cc3)n2)CC1", "growth": "8.1% (active)"},
      {"smiles": "CC(C)(C)[Si](C)(C)OC1[C@@H](CNC(=O)NC(=O)NC(N)=O)O[C@@H](n2cnc3c(NC(=O)Nc4ccccc4)ncnc32)[C@H]1O[Si](C)(C)C(C)(C)C", "note": "(stereo not given in full)", "growth": "10.5% (inactive)"},
      {"smiles": "COc1ccc(OC)c(-c2nc(SCC(=O)c3ccc(C#N)cc3)[nH]c(=O)c2C#N)c1", "growth": "108% (inactive)"},
      {"smiles": "COc1ccc(C(C)=O)cc1S(=O)(=O)Nc1c(N)nc(SC)[nH]c1=O", "growth": "104% (inactive)"},
      {"smiles": "CCOC(=O)C1=C(N)Oc2c(sc3c(F)cccc23)C1c1ccc(O)cc1", "note": "(stereo not given)", "growth": "30.7% (inactive)"},
      {"smiles": "CCNCCNc1cc(-c2ccc(C(F)(F)F)cc2)c(C#N)c2nc3ccccc3n12", "growth": "-61.7% (active)"},
      {"smiles": "Cn1cc(-c2ccc3nc(-c4ccc(CC(=O)ONc5cc(C(C)(C)C)on5)cc4)cnc3c2)cn1", "growth": "39.6% (inactive)"},
      {"smiles": "Cn1cc(C(=O)c2nc(-c3c[nH]c4ccccc34)no2)c2cc(F)ccc21", "growth": "8.8% (active)"},
      {"smiles": "COc1ccc(CNc2c3ccccc3nc3ccccc23)cc1", "growth": "19.3% (inactive)"},
      {"smiles": "O=[N+]([O-])c1cccc(-c2nc3cc4nc5ccccc5[nH]c4cc3n2)c1", "growth": "100% (inactive)"},
      {"smiles": "COc1c(C(=O)Nc2ccc(C)c(Br)c2)ccc2ccccc12", "growth": "78.5% (inactive)"},
      {"smiles": "O=C1C(Cl)=C(NCCCCCCNC2=C(Cl)C(=O)c3ccccc3C2=O)C(=O)c2ccccc21", "growth": "98.7% (inactive)"},
      {"smiles": "O=C1c2c(c3c4ccccc4[nH]c3c3ccc4ccccc4c23)C(=O)N1CCN1CCNCC1", "growth": "-14.6% (active)"},
      {"smiles": "COc1ccccc1CNc1c2ccccc2nc2ccccc12", "growth": "17.7% (inactive)"}
    ]}
  ]
}
